Activation data for 92 molecules are collected here from PubChem BioAssay AID588473 (Sanford-Burnham Center for Chemical Genomics, 2011).

Hit rate of the full screen: of about 350,000 compounds, about 1,600 (0.46%) were called active. The list comes from a sample in which actives are over-represented; it also holds similar structures and randomly drawn compounds. Values without a mark were called inactive.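 How the source made its calls: active means activation of at least 50%, plus an integration ratio under a set limit after plate pattern correction; inactive means the rest.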

The assay concerns CRF-binding protein / CRF receptor 2 complex (human). The assay is described as follows: activators of CRF-R2 with CRF-BP – cell-based, HEK293, calcium dye fluorescence, uHTS, primary screen (AID 588473).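 Further: plate controls were neutral control wells without compound for no effect and CRF at EC100 for full effect.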 Particulars: calcium dye fluorescence (FLIPR), at 13.2 µM, hits give high values, percent of saturating CRF peptide response.
With `O=C(Nc1ccccc1)c1ccccc1NC(=O)C(F)(F)F`, the activation is 55.4% (active). Regarding `COc1cccc2cc(C(N)=O)/c(=N\NC(=O)c3ccccc3)oc12`, the activation was -2.1%.

Turning to `O=C(NNC(=S)Nc1ccc(Br)cc1Cl)c1ccco1`, the activation is -1.64%. The figure for `CC(OC(=O)CCCOc1ccccc1)C(=O)Nc1ccc(Cl)cn1` (configuration not stated) is -1.67%; for `COc1ccc(-c2onc3ccc(C(C)=O)cc23)cc1` it is 100% (active). As for `CC(Nc1ccc([N+](=O)[O-])cc1[N+](=O)[O-])c1ccccc1` (configuration not stated), the activation was -3.71%. For the molecule `Cc1ccc(NC(=O)CSc2nc(=O)n(CCN(C)C)c3c2CCCC3)c(C)c1`, the activation is -0.4%. On to `Cc1cccc(NC(=O)C(C)N2C(=O)C3C4CC(C(Br)C4Br)C3C2=O)c1` (configuration not stated), for which the activation is 73.2% (active).

As for `CCn1c(=O)c2ccccc2n(CC(=O)N2CCCc3ccccc32)c1=O`, the activation was 0.82%. The figure for `COc1cc(C)c(C)cc1S(=O)(=O)N1CCCc2ccccc21` is 53.4% (active); for `COc1cc(C(=O)NNC(=O)CN2C(=O)NC3(CCCC3)C2=O)cc(OC)c1OC` it is 0.66%; for `O=C1CCC/C=C/C[C@@H](CC(=O)N(CCO)Cc2ccccc2)C(=O)NC[C@H](c2ccccc2)O1` it is -0.44%. With `CN(Cc1cc2cc(F)ccc2[nH]1)Cc1nc(-c2cnccn2)no1` the figure was -0.56%; with `Cc1ccc(O)c(NC(=S)NC(=O)COc2ccc(Br)cc2)c1`, 195% (active); with `CCOc1ccc(C(=O)NC2CCN(C(=O)Nc3ccccc3OC)CC2)cc1`, 1.14%. Turning to `C=C1CCN([C@@H](Cc2ccccc2)C(=O)N2CCOCC2)S(=O)(=O)c2ccccc21`, the activation was 1.4%. With `CCN(CC)CCCC(C)n1c2nc(=O)[nH]c(=O)c-2nc2cc(Cl)ccc21` (configuration not stated) the figure was 192% (active). The figure for `COCCN(C(=O)CCC(=O)Nc1nccs1)C(C(=O)NC(C)(C)C)c1ccc(Cl)cc1` (configuration not stated) is 0.68%; for `C=CCOc1ccc(C2/C(=C(\O)c3c(C)[nH]c(C(=O)OC)c3C)C(=O)C(=O)N2CCN(C)C)cc1` (configuration not stated) it is -2.8%.

As to `O=C(Nc1ccccc1C(F)(F)F)N1CCCC1c1cccnc1` (configuration not stated), the activation was 0.09%. The figure for `COc1ccc(CCNC(=O)CN(c2ccccc2)S(=O)(=O)c2ccccc2)cc1` is -0.58%; for `CC1(C)Cc2c(sc(NC(=O)C(=O)NCC3CCCO3)c2C(=O)O)CO1` (configuration not stated) it is 1.19%.

As to `Cc1ccc(CNC(=O)c2ccc3c(c2)S(=O)(=O)c2ccccc2C3=O)cc1`, the activation was -0.74%. For `O=c1c2cc(Br)ccc2nc(-c2cccc(Cl)c2)n1O`, the activation is 66.9% (active). Take `CSc1ccccc1NC(=O)C(C)N1C(=O)c2ccccc2S1(=O)=O` (configuration not stated): the activation was 1.1%.

For the molecule `CC(NC(=O)Nc1ccccc1)c1ccccc1` (configuration not stated), the activation is -0.98%. Turning to `Cc1ccc(C(CC(=O)O)NC(=O)c2ccc(S(=O)(=O)N3CCCC3)cc2)cc1` (configuration not stated), the activation is 0.98%. For `CCN(CC)S(=O)(=O)c1ccc(OC)c(NC(=O)CCc2c(C)noc2C)c1`, the activation was -0.44%. With `O=C(c1cccs1)N1CCCC(c2nc(-c3ccc(F)cc3)no2)C1` (configuration not stated) the figure was -3.55%.

`CCN(CC)S(=O)(=O)c1ccc(Cl)c(C(=O)NC(C)C(c2cccs2)N2CCCC2)c1` (configuration not stated): the activation is 0.2%. The figure for `Cc1cccc(NC(=O)CCN2CC(C)CC(C)C2)c1` (configuration not stated) is -0.13%; for `COc1cccc(N(CC(=O)NC2CCCC2)C(=O)Cn2nnc(-c3ccc(C)cc3)n2)c1` it is -0.55%. The figure for `COc1ccc([C@H]2CC(=O)C=C(/C=C/c3ccc(Cl)cc3)C2)cc1` is 2.34%.

As for `CC(=O)Nc1ccc(S(=O)(=O)N(C)c2ccc(OCC(=O)OCC(=O)N3CCCCC3)cc2)cc1`, the activation is -1.11%.

Turning to `CCN=c1sc(C(=O)Nc2ccccc2)c(C)n1CC`, the activation was -2.99%.

`C/C(CC(=O)NC(C)(C)C)=N\NC(=O)c1ccco1`: the activation is -2.93%.

Consider `CCOc1cc(/C=C(\C#N)c2nc(-c3cccs3)c(NC(C)=O)s2)ccc1O`, for which the activation is 222% (active). With `Cc1cccc2c1-c1sc(C(=O)NCCCN3CCc4ccccc4C3)cc1CO2` the figure was 3.21%. With `CCNC(=S)N1CCN(S(=O)(=O)c2ccc(Cl)s2)CC1` the figure was 3.39%. Turning to `Cc1cccc(-c2nnc(SCC(=O)O)n2Cc2ccccc2)c1`, the activation was -1.45%.

Take `CCN(CC)c1ccc2oc(=O)c(C)nc2c1`: the activation is 111% (active). With `CCCCCCCCNS(=O)(=O)CCNC1CCCCC1` the figure was -0.59%; with `CCOC(=O)c1nnn2c3ccccc3c(=O)n(C)c12`, 0.18%. With `COC(=O)c1c(CCl)noc1C(=O)NC(C)C`, the activation is 0.17%. Take `Cc1ccc(-n2[nH]c(C)c(/C=N/N3C(=O)c4cccc5cccc(c45)C3=O)c2=O)cc1`: the activation was 113% (active).

`CCOC(=O)Cc1cc(=O)[nH]c(=O)[nH]1`: the activation was -0.34%. On to `O=C(COC(=O)C1(c2ccc(F)cc2)CCCC1)N1CCNC1=O`, for which the activation was -1.56%. The figure for `Cc1cc(C)c(S(=O)(=O)Nc2c(C)n(C)n(-c3ccccc3)c2=O)cc1[N+](=O)[O-]` is -0.78%; for `COCCCNCC(=O)Nc1sc(C)c(C)c1C(=O)OC` it is -2.35%; for `C[C@H]1NS(=O)(=O)c2cc(Cl)ccc2O[C@@H]1c1ccccc1` it is -0.01%. The figure for `COc1ccc(C(=O)NNC(=O)c2cc(C)[nH]n2)cc1` is -0.62%; for `O=C(O)/C=C/c1ccc(S(=O)(=O)N2CCCCCC2)cc1` it is -6.06%; for `COc1ccc(C(=O)OCC(=O)NCC2CCCCC2)cc1S(=O)(=O)N1CCCc2ccccc21` it is 1.36%. For the molecule `O=C(Nc1cccc(F)c1)c1coc(=O)c(Br)c1`, the activation was 67% (active). In the case of `CCN(CC)c1ccc(C(=O)N/N=C(\C)c2cccc(OC)c2)cc1`, the activation was 0.09%.

As to `CC1=CC(=C(C#N)c2nc3ccccc3s2)C=C(C)N1c1ccc(F)cc1F`, the activation was 119% (active). With `Cc1cccc(C)c1N1CCN(S(=O)(=O)N2CCCCC2)CC1`, the activation was 152% (active). As to `Cc1ccccc1Cn1nc(C)c(NC(=O)C(F)(F)F)c1C`, the activation is -0.93%. Consider `Cc1cc2nc3c(=O)n(Cc4ccccc4)c(=O)[nH]c3nc2cc1N`, for which the activation was 89.5% (active). Consider `CC(=O)Nc1ccccc1Sc1ccc2c3c(cccc13)C(=O)N(c1ccc(C)cc1)C2=O`, for which the activation is 87.7% (active). `O=S(=O)(c1cccc(C(F)(F)F)c1)N1c2ccccc2-n2cccc2C1c1cccnc1` (configuration not stated): the activation is 138% (active).

For the molecule `O=C(CCc1ccccc1)NNC(=O)COc1ccc(Cl)cc1`, the activation is -0.46%. The figure for `CC(C)CNC(=O)/C=C/C(=O)O` is -1.76%; for `Cc1c(NC(=O)C(=O)N/N=C/c2cccs2)c(=O)n(-c2ccccc2)n1C` it is 4.78%. Take `Nc1cc(C(=O)N2CCN(c3ccccc3Cl)CC2)ccc1N1CC2CC(C1)c1cccc(=O)n1C2` (configuration not stated): the activation is 0.29%. The figure for `CCOc1ccc2nc(/N=C/c3nc(-c4ccccc4)oc3O)sc2c1` is 191% (active); for `CC(C)(C)OC(=O)NCCCCCC(=O)N/N=C/c1coc2ccccc2c1=O` it is -5.17%. The figure for `C=C(C)Cn1c(C)cc(C)c(S(=O)(=O)c2ccccc2C)c1=O` is -0.15%; for `Cn1cccc1C(=O)NNC(=O)COc1ccc(Br)cc1` it is 0.35%.

On to `CNc1nc2c(C)cccn2c(=O)c1C=Nc1ccc(OC)cc1`, for which the activation is -0.9%. With `O=C(NC(=S)NC1CCS(=O)(=O)C1)c1cccc([N+](=O)[O-])c1` (configuration not stated), the activation was 0.96%. The figure for `Cc1ccc(NC(=O)C(C)c2cccc(C(=O)c3ccccc3)c2)cc1` (configuration not stated) is -1.3%; for `O=C(O)CSc1nccc2ccccc12` it is -1.24%; for `COc1ccc(C)cc1NC(=O)CSc1nc(SC)ns1` it is -0.91%. In the case of `CCOc1ccccc1N1CN(Cc2ccccc2)CNC1=S`, the activation is -0.43%.

As for `CCn1nnnc1SCC(=O)c1ccc(C)cc1C`, the activation was 1.45%. Consider `O=C(NCCN1CCOCC1)C1CCN(S(=O)(=O)c2ccccc2)CC1`, for which the activation was -0.1%. With `N#C/C(=C\C1=C(N2CCOCC2)C(=C\c2ccccc2)/CC1)C(=O)Nc1ccccc1F` the figure was 10.9%. The figure for `Cc1onc(-c2ccccc2)c1C(=O)N=C(N)c1ccc(Cl)cc1` is 2.16%; for `CC(C)n1c(CN2CCN(Cc3ccccc3)CC2)nc2ccccc21` it is 1.04%.

For the molecule `CN(CC(=O)Nc1ccc(C(N)=O)cc1)S(=O)(=O)c1ccc2c(c1)OCCO2`, the activation is 3.57%. Turning to `CCCNC(=O)c1ccc(N2CCC3(CC2)CC(c2ccc(Cl)cc2)=NO3)c([N+](=O)[O-])c1`, the activation was 0.95%. As to `Cc1cccc(OCC(=O)Nc2ccc(NC(=O)c3ccco3)c(C)c2)c1`, the activation is 0.25%. Regarding `CCOC(=O)CSC1=N/C(=C/c2ccc(-n3cncn3)cc2)C(=O)N1C(C)=O`, the activation was 1.8%. The figure for `COc1cc(N=Cc2c(O)c3ccccc3oc2=O)c(OC)cc1Cl` is 66.4% (active); for `Nc1nc(SCC(=O)NCCN2CCOCC2)nc2sc3c(c12)CCC3` it is 2.46%. In the case of `COCCCNC(=O)[C@H]1N2C(=O)c3ccccc3C2SC1(C)C` (some centres not stated), the activation is 53.6% (active).

Turning to `CCOC(=O)N1CCN(C(=O)c2nn(-c3ccc(C)cc3)c(=O)c3c2c2ccccc2n3C)CC1`, the activation was 3.98%.

As to `CN(C)c1ccc(C=C2C(=O)OC3(CCCC3)OC2=O)cc1`, the activation is 23.8%. As for `CC(=O)NC(CC(=O)Nc1nccs1)c1ccccc1` (configuration not stated), the activation is 2.22%. With `Cc1ccc(CNC(=O)c2cccc3c2C(=O)c2ccc(N4CCC(C)CC4)cc2S3(=O)=O)cc1` the figure was 56.2% (active); with `Cc1ccc(S(=O)(=O)N2CCCCC2)cc1NC(=O)c1cccnc1`, 6.52%.
